Experimental data from PubChem BioAssay (NCATS).
Records with an inconclusive call do not appear. Entries that show only a call come without a potency. The source made the active and inactive calls. The call rests on the fitted dose curve; in most records, active means well fitted cell-killing curve with a large enough effect; inconclusive means small, poorly fitted or top-dose-only effect; inactive means flat fitted curve, though single readings scatter. Where a SMILES comes first, the peptide text is derived from it. Bridges are numbered along the chain shown (N, C = ends). [ ]: non-standard residue; d: D form. The star is where a group is joined. Dab(CH2SO3H) = N[C@@H](CCNCS(=O)(=O)O)C(=O)O; X3 = CC[C@@H](C)CCCCC(=O)*; Dab = NCC[C@H](N)C(=O)O

Experiment: qHTS assay to identify small molecule inhibitors of chordoma cells - UCH-2 (AID 1259356)
Conditions: UCH-2 chordoma viability, CellTiter-Glo ATP luminescence, 48 h; series mostly up to 46.1 µM
Potency means the concentration at half of the fitted maximal effect.

| SMILES | Potency |
| --- | --- |
| O=C(O)c1cc(O)c2c(c1)[O][Bi][O]2 | inactive |
| CN(C)CC/C=C1/c2ccccc2CSc2ccccc21 | inactive |
| Nc1nc(N)c2nc(CNc3ccc(C(=O)N[C@@H](CCC(=O)O)C(=O)O)cc3)cnc2n1 | inactive |
| CC1=CCC(C(C)(C)O)CC1 (configuration not stated) | inactive |
| CO[C@H]1C[C@@H]2CC[C@@H](C)[C@@](O)(O2)C(=O)C(=O)N2CCCC[C@H]2C(=O)O[C@H]([C@H](C)C[C@@H]2CC[C@@H](OCCO)[C@H](OC)C2)CC(=O)[C@H](C)/C=C(\C)[C@@H](O)[C@@H](OC)C(=O)[C@H](C)C[C@H](C)/C=C/C=C/C=C/1C | inactive |
| OCC(S)CS (configuration not stated) | inactive |
| CC(C)=O | inactive |
| CO[C@H]1C=CO[C@@]2(C)Oc3c(C)c(O)c4c(O)c(c5c(nc6cc(C)ccn65)c4c3C2=O)NC(=O)/C(C)=C\C=C[C@H](C)[C@H](O)[C@@H](C)[C@@H](O)[C@@H](C)[C@H](OC(C)=O)[C@@H]1C | inactive |
| C[C@]12CCC(=O)C=C1CC[C@@H]1[C@@H]2[C@@H](O)C[C@@]2(C)[C@H]1CC[C@]2(O)C(=O)COP(=O)(O)O | inactive |
| CC[C@@H](C)CCCCC(=O)N[C@@H](CCNCS(=O)(=O)O)C(=O)N[C@H](C(=O)N[C@@H](CCNCS(=O)(=O)O)C(=O)N[C@H]1CCNC(=O)[C@H]([C@@H](C)O)NC(=O)[C@H](CCNCS(=O)(=O)O)NC(=O)[C@H](CCNCS(=O)(=O)O)NC(=O)[C@H](CC(C)C)NC(=O)[C@@H](CC(C)C)NC(=O)[C@H](CCNCS(=O)(=O)O)NC1=O)[C@@H](C)O (X3-[Dab(CH2SO3H)]T[Dab(CH2SO3H)][Dab][Dab(CH2SO3H)][dL]L[Dab(CH2SO3H)][Dab(CH2SO3H)]T; lactam 4-C) | inactive |
| C=CC1=C(C)C2=CC3=NC(=C(CC(=O)[O-])C4=NC(=C(C)C4=C([O-])[O-])C=c4[n-]c(c(C)c4CC)=CC1=N2)C(CCC(=O)[O-])C3C.[Cu+2].[Na+].[Na+].[Na+] (configuration not stated) | inactive |
| CCCCCCCCCCCC[n+]1ccc2ccccc2c1 | 25.9 µM (active) |
